The results in this text go back to PubChem BioAssay (NCI).

Assay in all cases: NCI-60 one-dose screen, 48 h (100 = growth as untreated, 0 = no growth, -100 = all killed)
Conditions in all cases: 10 µM unless noted

Test [1] concerns HCT-15 colon.
The test system of test [2] is HT29 colon.
Test [3] concerns SNB-19 CNS.
In test [4] the test system is U251 CNS.
Test [5] has as its system PC-3 prostate.
Test [6] deals with SK-MEL-5 melanoma.
Test [7] concerns UACC-62 melanoma.
Test [8] concerns LOX IMVI melanoma.
Test [9] deals with SK-MEL-28 melanoma.

Compounds without any hit were thinned out: in the full panel of roughly 83,000, 20% have a hit.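 Note: values are percent growth. 100 is the growth of untreated cells, values between 100 and 0 indicate rising inhibition; between -100 and 0 indicates cell death.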 Unmarked numbers belong to inactive results. Activity calls are given as the source filed them. How the source made its calls: active means growth percent below 10; inactive means the rest.

`COc1ccc(Nc2ncccc2C(=O)NCc2cn(Cc3cccc(Oc4ccccc4)c3)nn2)c(OC)c1`: the growth in [1] was 26.1%; in [2], 3.15% (active); in test [3] it was 44.5%; in [4], 30.2%; in test [5], 43.9%; in test [6], 23%. For the same molecule, the growth in [7] is 33.9%; in test [8] it was 48.4%; in [9] it was 61.8%.
On to `O=C(C1=Cc2cc3ccccc3n2Cc2cnnn21)c1ccccc1`, for which the growth in test [1] was 38.6%; in test [2], 7.8% (active); in test [3], 32.2%; in test [4] it was 32.6%; in test [5] it was 47.7%; in [6], 45.8%. In addition, the growth in test [7] was 44.4%; in [8] it was 49.8%; in test [9] it was 64.8%.
For the molecule `CCN1CCN(c2nc(NNC(=O)c3ccccc3)nc(N3CCN(C(c4ccccc4)c4ccccc4)CC3)n2)CC1`, the growth was 25.7% in test [1]; 1.28% (active) in [2]; 72.5% in test [3]; 49.4% in [4]; 48.5% in test [5]; -92.4% (active) in [6]. For the same molecule, the growth is 80% in test [7], -44.6% (active) in [8] and 82.9% in [9].
In the case of `CC(C)(C)n1cc(-c2ccnc(NCCCNS(=O)(=O)c3ccc(C(F)(F)F)cc3)c2)c(-c2cccc(O)c2)n1`, the growth in test [1] is -55.6% (active); in test [2], 2.27% (active); in test [3], 6.04% (active); in test [4], 12.9%; in [5] it was 13.2%; in [6], 16.7%. In addition, the results for the growth in test [7], in [8] and in test [9] were 48.7%, -81.8% (active) and -48.3% (active), respectively.
As for `CC(C)(C)n1cc(-c2ccnc(NCCNS(=O)(=O)c3ccc(F)cc3)c2)c(-c2cccc(O)c2)n1`, the growth in test [1] is 8.99% (active); in [2], 15.8%; in test [3], 71.3%; in test [4] it was 48.4%; in test [5], 35.5%; in [6], 19.4%. In addition, the values for the growth in [7], in test [8] and in test [9] were 61.8%, 31.2% and 52.4%, respectively.
On to `CN(C)CC(C(=O)c1ccccc1)c1ccccc1` (configuration not stated), for which the growth is -37.7% (active) in test [1]; -17.4% (active) in [2]; 84.4% in test [3]; 59.8% in test [4]; 38.3% in test [5]; 64.2% in test [6]. Moreover, the growth in [7] is 34.8%; in test [8] it was 3.08% (active); in test [9], 61%.
As for `Cc1cc(N)n(S(=O)(=O)c2oc(-c3ccccc3)nc2C#N)n1`, the growth in test [1] was 61.8%; in test [2], 90.4%; in test [3] it was 93.1%; in [4], 86.7%; in test [5], 100%; in [6], 100%. The growth in test [7] was 90.8%; in test [8], 68.2%; in test [9] it was 106%.
Take `C=CCSc1n[nH]c(-c2cccs2)n1`: the growth in test [1] was 103%; in test [2] it was 102%; in test [3], 103%; in [4] it was 99.3%; in test [5] it was 108%; in test [6] it was 104%. Also, the figures for the growth in test [7], in test [8] and in [9] were 101%, 99.8% and 129%, respectively.
Consider `CCOc1cc2c(Cl)ncnc2c(OCC)c1OCC`, for which the growth was 55.1% in test [1]; 78.4% in [2]; 97.3% in test [3]; 82.6% in [4]; 18.1% in [5]; 77.4% in [6]. Also, the figures for the growth in test [7], in test [8] and in test [9] were 64.3%, 83.1% and 58.1%, respectively.
On to `COc1ccc(-n2c(=S)sc3c(Cl)nc(C)nc32)c(OC)c1`, for which the growth in [1] was 21%; in [2], -7.41% (active); in [3] it was 12.5%; in [4], -39.6% (active); in [5] it was 56.5%; in test [6], 80.1%. For the same molecule, the growth is 51.6% in test [7], -81.9% (active) in test [8] and -3.3% (active) in test [9].
`COc1ccc(-c2ccc(C)n2-c2ccc(-c3nc4ccccc4s3)cc2)cc1`: the growth in [1] was 96.5%; in [2], 92%; in test [3], 91.9%; in [4], 90%; in test [5], 91.6%; in test [6] it was 102%. In addition, the results for the growth in test [7], in [8] and in test [9] were 86.1%, 88.3% and 113%, respectively.
For the molecule `COc1ccc(S(=O)(=O)NCCCNc2nccc(-n3ccc4cccnc43)n2)cc1`, the growth was 75.8% in test [1]; 108% in test [2]; 89.1% in test [3]; 92.5% in [4]; 86.2% in [5]; 99.1% in test [6]. For the same molecule, the values for the growth in test [7], in [8] and in test [9] were 88.3%, 90.8% and 104%, respectively.
Regarding `CC(=O)c1cc2c(N)c(C(=O)Nc3cccc4c3OCCO4)sc2nc1C`, the growth in test [1] was 97.3%; in [2], 103%; in [3], 93.2%; in test [4], 99.4%; in test [5] it was 91.4%; in [6], 95.3%. Also, the growth in [7] was 67.8%; in test [8] it was 97.5%; in test [9], 94%.
On to `COc1ccc(S(=O)(=O)n2cc(C(=O)C(=O)Nc3ccncc3)c3ccccc32)cc1F`, for which the growth in [1] was 84.2%; in test [2], 83.9%; in [3] it was 78.9%; in [4] it was 77.4%; in [5], 79.8%; in [6], 73.5%. The growth in [7] was 65.5%; in [8], 70.2%; in [9], 92.2%.
Take `COc1cc(-c2nn(-c3cccc(NC(=O)Nc4cc(C(F)(F)F)cc(C(F)(F)F)c4)c3)cc2-c2ccncc2)ccc1Cl`: the growth was 2.59% (active) in [1]; -41.2% (active) in [2]; 6.55% (active) in [3]; -81.7% (active) in test [4]; -55.2% (active) in test [5]; -96.1% (active) in test [6]. Moreover, the growth is -55.9% (active) in [7], -91.3% (active) in test [8] and -28.9% (active) in [9].
On to `C1=Cc2ccccc2N(c2nnc(-c3ccccc3)o2)c2ccccc21`, for which the growth was 45.8% in test [1]; 102% in [2]; 96.7% in test [3]; 66.8% in [4]; 60.6% in test [5]; 72% in [6]. Also, the growth in [7] is 86.4%; in test [8], 79.9%; in test [9], 98.2%.
`CCc1ccc(-c2ccc(=O)n(-c3ccc(S(N)(=O)=O)cc3)n2)cc1`: the growth in test [1] was 29.7%; in [2], 11.8%; in test [3], 57.6%; in [4], 35%; in test [5], 35%; in test [6], 12.9%. In addition, the growth in [7] was 38.5%; in [8], 55.1%; in [9], 49.4%.
Take `C=C(C)[C@@H]1CC[C@]2(C(=O)O)CC[C@]3(C)[C@H](CC[C@@H]4[C@@]5(C)C[C@@H](CC#Cc6ccc(C(F)(F)F)cc6)[C@H](O)C(C)(C)[C@@H]5CC[C@]43C)[C@@H]12`: the growth was 36.2% in [1]; 15.7% in test [2]; 30.8% in test [3]; -4.28% (active) in [4]; -52.2% (active) in test [5]; -32.9% (active) in [6]. Besides, the growth in test [7] is -31.5% (active); in [8], -53.5% (active); in [9], -40.8% (active).
With `COc1ccc(-c2c(N)n[nH]c2-c2cc(OC)c(OC)c(OC)c2)cc1`, the growth in [1] is 24.6%; in test [2], 4.25% (active); in test [3], 35.9%; in test [4], 23.5%; in test [5] it was 40.9%; in test [6] it was 0.844% (active). The growth in test [7] is 25.7%; in test [8], 43.2%; in test [9], 50.4%.
Regarding `CN(CCCCCl)P(=O)(OCc1ccc([N+](=O)[O-])o1)C(F)(F)C[C@H](NC(=O)CNC(=O)c1ccc(N=[N+]=[N-])cc1)C(=O)NCCc1ccc(O)cc1` (some centres not stated), the growth was 103% in [1]; 86.3% in [2]; 94.1% in [3]; 69.1% in [4]; 101% in [5]; 91.3% in [6]. The results for the growth in [7], in [8] and in test [9] were 59.7%, 79.3% and 63.9%, respectively.
In the case of `CCCCCCN1CSC(=S)N(CCCCCC)C1`, the growth in test [1] was 103%; in test [2], 115%; in [3], 106%; in test [4], 103%; in [5], 83.6%; in test [6], 94.5%. Also, the growth in test [7] was 95.3%; in test [8] it was 91.8%; in test [9], 102%.
Take `Cc1nc2c3c(ncn2n1)Oc1c(c(=O)[nH]c2ccccc12)C3c1ccc(Cl)cc1` (configuration not stated): the growth was 99.6% in test [1]; 102% in [2]; 92% in [3]; 94.1% in [4]; 83.4% in test [5]; 94.8% in test [6]. In addition, the growth in test [7] is 90.6%; in test [8], 91.1%; in [9] it was 110%.
Consider `COc1ccc(C2C=C(c3ccc(N)cc3)N=C3SC=CN32)cc1OC` (configuration not stated), for which the growth is 101% in [1]; 103% in test [2]; 102% in test [3]; 98.5% in test [4]; 91.4% in test [5]; 103% in [6]. The growth was 112% in test [7], 105% in test [8] and 113% in test [9].
As to `O=C(N/N=C/C=C\c1ccccc1)C(=O)N/N=C/C=C/c1ccccc1`, the growth in test [1] is 108%; in test [2], 110%; in [3], 120%; in test [4], 107%; in test [5], 109%; in test [6] it was 110%. The growth in test [7] was 114%; in [8], 94%; in test [9] it was 115%.
Turning to `CN(C[C@H]1Cc2c(cccc2N2CCN(Cc3ccccn3)CC2)CN1)[C@H]1CCCc2cccnc21`, the growth was 37.3% in test [1]; 36.9% in [2]; 57.6% in [3]; 32.5% in test [4]; 45.7% in [5]; 55.8% in test [6]. The growth is 85.1% in test [7], 44.9% in test [8] and 88.5% in [9].
In the case of `CCCCCCCC[C@@H](O)CC(=O)N[C@@H](CC(N)=O)C(=O)N[C@@H](CCC(N)=O)C(=O)N[C@@H](CC(=O)c1cc(C)cc(O)c1C(=O)c1c(O)cccc1O)CC(C)C`, the growth in test [1] was 45.6%; in test [2] it was 2.56% (active); in test [3], 23.8%; in test [4], 4.49% (active); in [5], 10.8%; in [6] it was 16.1%. Besides, the values for the growth in test [7], in [8] and in test [9] were 0.947% (active), 12.5% and 28.5%, respectively.
`CCOC(=O)c1c(NS(=O)(=O)c2ccc(C)cc2)sc2c1CCC1(C2)OCCO1`: the growth in test [1] is 98.3%; in test [2] it was 104%; in test [3], 98.7%; in test [4], 99.1%; in test [5] it was 87.1%; in test [6] it was 95.2%. Besides, the growth in [7] is 78.2%; in test [8] it was 98.9%; in [9] it was 101%.
Regarding `CN(CCCCN(C[C@H]1Cc2ncccc2CN1)[C@H]1CCCc2cccnc21)C1CCC(F)(F)CC1`, the growth was 70.4% in test [1]; 82.3% in [2]; 90.5% in test [3]; 81.6% in test [4]; 83.8% in test [5]; 104% in test [6]. The growth in test [7] was 98.2%; in test [8], 93.3%; in [9] it was 106%.
